MITF TRPM1 HTS: MITF TRPM1 promoter activation in melanoma cells | SK-MEL-5 TRPM1-promoter luciferase, 24 h; % of positive control, neutral wells = 0 | actives 0.75% (n = 300,000) | activation, % at 12.5 µM | AID 588334;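 active means mean activation of at least 80% with every replicate also reaching 80%; inconclusive means mean reaches 80% but some replicate falls short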;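 further: 0% = neutral control wells and 100% = parthenolide positive control wells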
FXN GAA850 act: activators of GAA850 frataxin (FXN) promoter | actives 0.56% (n = 360,000) | activation, % at 6 µM | HEK293 lucGAA850 FXN promoter luciferase reporter, 24 h; percent of 10 µM SAHA response;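 active means activation above the average of all compounds screened plus 3 SD, cutoff fixed separately per campaign, cut at about 7.5% in these data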;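 further: 0% = DMSO wells and 100% = 10 µM SAHA wells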
esBAF inh: inhibitors of esBAF chromatin remodeling in mouse ES cells; Bmi1-luciferase knock-in reporter, 24 h; 100% = twice the neutral-well signal; reporter increase, % at 12.5 µM; actives 2% (n = 350,000); in the data active means activation above about 40%; inconclusive means no clear call, values can overlap the other calls;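 further: 0% = median of the plate's neutral control wells and 100% = double that signal; a rise in the Bmi1 reporter signal indicates esBAF inhibition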
Wnt bcat act: activates Wnt/beta-catenin signaling in a reporter cell assay; activator, plate reader; activation, % at 9.35 µM; actives 1.2% (n = 300,000); AID 743398; in the data active means activation above about 30%, passing the limit was not always enough; inconclusive means no clear call, values can overlap the other calls;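 further: 0% = neutral control wells and 100% = positive control wells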
An asterisk follows results filed as active; u = inconclusive; x = not tested or not shown. Shown are actives, neighbours in structure and some others; about 2.8% of the full set was active somewhere.

SMILES | MITF TRPM1 HTS | FXN GAA850 act | esBAF inh | Wnt bcat act
COc1ccc(N2C(=O)c3ccccc3NC23CCCCC3)cc1 | 99* | 1 | -24 | 28
O=C(CC1CC1)Nc1ccc2c(c1)[C@H]1C[C@@H](CC(=O)NC3CCCC3)O[C@@H](CO)[C@H]1O2 | x | x | 2 | x
Cn1c(SCC(=O)c2ccccc2)nnc1-c1cccs1 | 60 | 5 | 68* | u
COc1ccccc1C(=O)Nc1ccc2c3c(cccc13)CC2 | 62 | 6 | 62* | x
C[C@@H]1CN([C@H](C)CO)S(=O)(=O)c2ccc(C#CC(C)(C)O)cc2O[C@H]1CN(C)C(=O)CC1CC1 | x | x | 2 | x
Cn1c(C(=O)NCC2CCCO2)cc2oc3ccccc3c21 (stereo unspecified) | 61 | 1 | 76* | x
O=C(N/N=C/c1cc(Br)c(O)c(Br)c1O)c1ccc2c(c1)OCCO2 | 31 | 1 | 43* | 9
CNC[C@@H]1OCCCC[C@H](C)Oc2ccc(NC(=O)Cc3ccccc3)cc2C(=O)N([C@H](C)CO)C[C@@H]1C | x | x | 2 | x
COc1ccc(NC(=O)N(C)C[C@H]2Oc3c(NC(=O)C4CCOCC4)cccc3C(=O)N([C@@H](C)CO)C[C@H]2C)cc1 | x | x | 2 | x
COc1ccc(CNC(=O)C[C@H]2C[C@H]3c4cc(NC(=O)CN(C)C)ccc4O[C@H]3[C@H](CO)O2)cc1 | x | x | 0 | x
O=C(C[C@@H]1CC[C@H](NC(=O)Nc2ccc(C(F)(F)F)cc2)[C@@H](CO)O1)NCCN1CCCC1 | x | x | 5 | x
COc1ccc(C(=O)NN=C2CCCC2)cc1 | x | 2 | 45* | 0
Oc1[nH]c2ccccc2c1N=Nc1cccc(Cl)c1 | 35 | 7 | 52* | 17
C/C(=N\Nc1cccc2cccnc12)c1ccccn1 | 46 | 2 | x | 15
COc1ccccc1C(=O)N1C[C@H]2[C@@H](c3ccccc31)[C@H](CO)N2Cc1ccc(F)cc1 | x | x | -1 | x
Cn1cccc1C(=O)OCC(=O)Nc1ccc2c(c1)OCCO2 | 4 | -1 | x | 49*
CCOC(=O)c1c(SCC(=O)Nc2nccs2)nc(C)c(C)c1C | 52 | 1 | 50* | 14
CO[C@@H]1CN(C)C(=O)c2ccc(NC(=O)Nc3cccc(F)c3)cc2OC[C@H](C)N(C(=O)Nc2c(C)noc2C)C[C@@H]1C | x | x | -3 | x
COc1ccccc1C#Cc1ccc2c(c1)O[C@@H](CN(C)Cc1ccccc1)[C@H](C)CN([C@@H](C)CO)S2(=O)=O | x | x | -1 | x
COCC(=O)N[C@H]1CC[C@H](CC(=O)N2CCCCC2)O[C@@H]1CO | x | x | -4 | x
Cc1ccccc1-c1nc(-c2ccc(NC(=O)c3cccs3)cc2)no1 | 32 | 2 | 51* | 17
CNC[C@H]1Oc2ccc(NC(=O)Cc3ccccc3)cc2CC(=O)N([C@H](C)CO)C[C@H]1C | x | x | -2 | x
COc1ccc(CCN(Cc2ccccn2)C(=S)Nc2cccc(C)c2)cc1OC | 6 | 2 | -3 | 45*
Cn1c(SCC(=O)c2ccccc2)nnc1-c1cnccn1 | 46 | 3 | 48* | 29
Cc1ccc(-c2ccc(SCC(=O)NC3CCCCC3)nn2)cc1 | 42 | 3 | 52* | 4
SMILES | MITF TRPM1 HTS | FXN GAA850 act | esBAF inh | Wnt bcat act
C[C@H]1CN([C@@H](C)CO)C(=O)c2cc(C#Cc3ccc(F)cc3)cnc2O[C@H]1CN(C)C(=O)Nc1ccc(F)cc1 | x | x | -1 | x
CC1=NN(C(N)=S)C(=O)C1N=Nc1ccc(O)cc1 (stereo unspecified) | 3 | 1 | 23 | 3
COc1cc(Cl)ccc1OCc1cc(C(=O)N2C[C@]3(C)C[C@H]2CC(C)(C)C3)no1 | 125* | 4 | x | 26
COc1ccc(Nc2nc(N3CCCC3)nc3ccccc23)c(OC)c1 | 10 | -3 | -1 | -11
CCCNC(=O)C[C@@H]1CC[C@H]2[C@H](COc3ccc(NC(=O)c4cscn4)cc3C(=O)N2C)O1 | x | x | 3 | x
CC(C)c1ccc(C(=O)NC2=NCCS2)cc1 | 44 | -1 | -7 | 45*
C[C@@H]1CN([C@H](C)CO)C(=O)CCCn2cc(nn2)CO[C@@H]1CN(C)Cc1ccccc1C(F)(F)F | x | x | 1 | x
N#C[C@H]1[C@@H](c2ccc(C#CC3(O)CCCC3)cc2)[C@@H](CO)N1C(=O)C1CCCC1 | x | x | 2 | x
Cc1ccccc1-c1noc(-c2ccc(Cl)cc2)n1 | 37 | 1 | u | u
Cc1cc2nc(N3CCN(C(=O)c4ccco4)CC3)sc2cc1C | 116* | 3 | 69* | u

Source: PubChem BioAssay
